Test [1] can be described thus: P. berghei load reduction in hepatocytes – cell-based, HepG2, luciferase luminescence, HepG2 viability, primary screen (AID 624349; in the data active = parasite load remaining mostly below about 12%, no sharp cut-off; inactive = mostly above about 10%;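 note: 100% = mean of DMSO negative control wells on the same plate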). As to conditions: P. berghei liver stage in HepG2, luciferase luminescence, concentration not given here; parasite load remaining: stronger effect = lower value; viability: measured here: HepG2 viability without parasites.
Test [2] is described as follows: EMT-state selective cytotoxicity in co-culture – imaging, PC-3E GFP, TEM4-18 mCherry, primary screen (AID 1345086;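 active = compounds killing one labelled cell type while sparing the other, by normalised counts and ratio limits, not self-fluorescent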;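 for all read-outs here: cells exposed to compound for 72 h before imaging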;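 for red/green cell ratio (normalised): normalised mesenchymal count divided by normalised epithelial count so high means epithelial killing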). As to conditions: PC-3E GFP / TEM4-18 mCherry co-culture, imaging cell counts, at 1 µM; for red/green cell ratio (normalised): actives lie on both sides, counts scaled to control wells, 1 = unselective.
Test [3] can be described thus: viability loss with induced miR-34 in A549 – imaging, A549 dox-inducible miR-34, nuclei and caspase counts, primary screen (AID 1347080). The settings on record: A549 miR-34 inducible, Hoechst nuclei count, 48 h.
Test [4] in a line: MELAS cybrid and Rieske KO viability enhancers – cell-based, MELAS cybrids, Rieske KO mouse fibroblasts, CellTiter-Glo, primary screen (AID 1508586;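 active = mean z-score across replicates of 1.96 or higher in either the MELAS or the Rieske mutant cell line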;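 note: z relative to plate mean and SD of compound and empty wells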). As to conditions: low glucose. For orientation: Cellular ATP, detected with luciferase, serves as a proxy for viable cell number.
Test [5] concerns the target NAD(+) hydrolase SARM1 (Homo sapiens) (UniProt Q6SZW1). As to the kind of experiment: blocking NAD cleavage by SARM1 SAM-TIR – cell lysate, NAD-Glo luminescence (AID 1508614;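 active = compound whose remaining NAD level is above about 45 nM, limit read from the data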;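 note: higher remaining NAD means stronger inhibition of SARM1 NADase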). As to conditions: SAM-TIR HEK293T lysate NADase, at 1 µM, stronger effect = higher value.
A short description of test [6]: compounds altering circadian rhythm period length – cell-based, LOPAC library, luminescence reporter (AID 2774; call rule not given here;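 note: values are relative to mean of DMSO wells on each plate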). The settings on record: circadian reporter cells, at 7 µM, actives lie on both sides.
In test [7] the test system is Hepatitis C virus NS3 helicase. The experiment in a line: blockers of NS3h binding to ssDNA – biochemical, fluorescence polarization, LOPAC1280 library, primary screen (AID 687035; in the data active = inhibition above about 37%). As to conditions: Purified HCV NS3 helicase, Cy5-dT15 ssDNA binding fluorescence polarization; stronger effect = higher value; concentration not given here. On the technique in general: Polarisation of emitted light reports the rotation of a fluorescent probe.

Test [8] is described as follows: compounds altering Cy5-DNA-NS3h complex signal – biochemical, LOPAC1280, artefact control for HCV NS3 helicase inhibitor project (AID 687037; call rule not given here). The settings on record: Cy5-DNA-NS3h complex fluorescence interference counterscreen. In general terms: A counterscreen serves to expose hits that act by an unwanted route or on another target.
The nature of test [9]: blockers of cellular phospholipid synthesis – cell-based, LOPAC library, screen 4, primary screen (AID 1347384; call rule not given here). The settings on record: animal cells, phospholipid biosynthesis inhibition screen; at 10 µM.
Test [10] is described as follows: galactose survival enhancers in mitochondrial complex I cybrids – cell-based, galactose medium, ATP luminescence, primary screen (AID 1645843;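 active = z-score of at least 1.8 in each of two replicates, scored against plate mean and spread of sample wells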;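 note: positive z means more ATP and so rescue of galactose-driven cybrid death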). The settings on record: complex I mutant cybrid cells, 72 h, stronger effect = higher value.
The target in test [11] is Mitogen-activated protein kinase 7 (Homo sapiens) (UniProt Q13164). As to the kind of experiment: Gal4-ERK5 driven luciferase induction – cell-based, HTS, primary screen (AID 1508626;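 active = luciferase signal above three times the same-plate solvent-only control wells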;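 note: luciferase driven by Gal4-ERK5 fusion binding five Gal4 sites before minimal TATA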). The settings on record: HeLa Gal4-ERK5 transactivation, 18 h, at 5 µM, stronger effect = higher value.
Sequence of Mitogen-activated protein kinase 7 (Homo sapiens) (Q13164 whole entry, looked up, the tested form may be a part): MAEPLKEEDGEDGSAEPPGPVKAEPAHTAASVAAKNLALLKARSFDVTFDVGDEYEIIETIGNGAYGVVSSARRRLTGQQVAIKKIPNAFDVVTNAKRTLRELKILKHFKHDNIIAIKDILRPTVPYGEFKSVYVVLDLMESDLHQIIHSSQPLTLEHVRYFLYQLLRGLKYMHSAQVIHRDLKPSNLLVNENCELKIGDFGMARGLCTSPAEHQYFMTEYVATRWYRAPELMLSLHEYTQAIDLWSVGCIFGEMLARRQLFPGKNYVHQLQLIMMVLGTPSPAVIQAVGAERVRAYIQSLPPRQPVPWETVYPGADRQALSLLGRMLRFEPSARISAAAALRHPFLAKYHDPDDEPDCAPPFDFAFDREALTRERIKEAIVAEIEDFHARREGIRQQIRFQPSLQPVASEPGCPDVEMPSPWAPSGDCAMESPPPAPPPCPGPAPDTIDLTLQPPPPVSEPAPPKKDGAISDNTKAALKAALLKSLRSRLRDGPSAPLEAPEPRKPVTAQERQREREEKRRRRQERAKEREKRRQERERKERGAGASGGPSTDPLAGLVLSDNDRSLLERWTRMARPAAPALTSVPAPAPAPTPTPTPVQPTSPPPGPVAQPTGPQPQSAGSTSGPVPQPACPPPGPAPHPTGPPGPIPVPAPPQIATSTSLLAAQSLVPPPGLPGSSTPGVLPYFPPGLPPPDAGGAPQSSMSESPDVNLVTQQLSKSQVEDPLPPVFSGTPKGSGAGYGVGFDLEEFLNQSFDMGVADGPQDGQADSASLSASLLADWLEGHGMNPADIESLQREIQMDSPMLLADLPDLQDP
Setting [12] is: measured here: epithelial PC-3E GFP cell survival.
Where [13] appears, read: measured here: mesenchymal TEM4-18 mCherry cell survival.
The mark [14] stands for this setting: stronger effect = lower value, cell number ratio, induced over uninduced.
The mark [15] stands for this setting: measured here: relative caspase fold change +Dox/-Dox.
Setting [16] is: measured here: total cells with miR-34 induction, stronger effect = lower value.
Where [17] appears, read: measured here: total cells without miR-34 induction.
Setting [18] is: MELAS cybrid survival, CellTiter-Glo 48 h, stronger effect = higher value.
The mark [19] stands for this setting: Rieske KO mouse fibroblast survival, CellTiter-Glo 72 h.

Data on seven compounds can be found in PubChem BioAssay.

“And” between values parts separate entries of the source, which are not always exact repeats. Equal entries are not always repeated. The source made the active and inactive calls.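 Rule for the calls, unless noted: active = compounds whose cell count with miR-34 switched on is under 0.7 times the count with it off; inactive = the rest.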

Sequence of NAD(+) hydrolase SARM1 (Homo sapiens) (Q6SZW1 whole entry, looked up): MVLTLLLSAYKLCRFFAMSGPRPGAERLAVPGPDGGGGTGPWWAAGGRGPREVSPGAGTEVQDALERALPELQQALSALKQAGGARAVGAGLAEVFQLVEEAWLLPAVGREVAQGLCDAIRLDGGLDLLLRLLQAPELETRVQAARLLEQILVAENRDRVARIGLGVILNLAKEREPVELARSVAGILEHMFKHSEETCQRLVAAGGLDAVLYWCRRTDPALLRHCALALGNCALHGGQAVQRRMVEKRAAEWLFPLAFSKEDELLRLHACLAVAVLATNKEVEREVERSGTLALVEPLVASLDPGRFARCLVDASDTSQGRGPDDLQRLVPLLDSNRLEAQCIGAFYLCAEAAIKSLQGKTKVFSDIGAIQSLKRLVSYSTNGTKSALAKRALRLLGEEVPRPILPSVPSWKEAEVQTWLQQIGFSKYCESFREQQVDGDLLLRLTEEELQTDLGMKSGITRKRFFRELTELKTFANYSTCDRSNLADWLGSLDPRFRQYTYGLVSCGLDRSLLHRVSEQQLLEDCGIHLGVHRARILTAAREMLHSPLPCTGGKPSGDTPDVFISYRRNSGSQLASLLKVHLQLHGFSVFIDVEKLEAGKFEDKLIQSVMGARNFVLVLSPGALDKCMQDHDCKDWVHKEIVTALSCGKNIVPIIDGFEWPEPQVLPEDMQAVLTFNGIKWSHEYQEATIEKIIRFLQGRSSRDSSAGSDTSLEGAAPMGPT

Turning to `COC1CC2CCC(C)C(O)(O2)C(=O)C(=O)N2CCCCC2C(=O)OC(C(C)CC2CCC(O)C(OC)C2)CC(=O)C(C)/C=C(\C)C(O)C(OC)C(=O)C(C)CC(C)/C=C/C=C/C=C/1C` (stereo unspecified), the parasite load remaining in test [1] was 60.9% (inactive). In [1], the viability amounted to 98.1%. Besides, in test [2], the red/green cell ratio (normalised) is 1.36 (inactive). The normalised cell number in [2] (setting [12]) was determined as 0.36; in [2] (setting [13]) it was 0.49. The fold change in test [3] (setting [14]) is 0.865 (inactive); in test [3] (setting [15]), 3.67. Also, the cell count in test [3] (setting [16]) was determined as 7720; in [3] (setting [17]), 8920.

As for `N=C(N)c1ccc(N=NNc2ccc(C(=N)N)cc2)cc1` (tested in a mixture with another compound), in [2], the red/green cell ratio (normalised) was 0.86 (inactive). Moreover, the normalised cell number is 1.06 in test [2] (setting [12]) and 0.91 in test [2] (setting [13]). Besides, the fold change in test [3] (setting [14]) is 0.828 (inactive) and 0.804 (inactive); in test [3] (setting [15]), 1.35 and 1.21. Besides, the cell count in test [3] (setting [16]) is 6360 and 8020; in test [3] (setting [17]), 7680 and 9970. Besides, the z-score in [4] (setting [18]) was 6.02 (active); in test [4] (setting [19]) it was 5.36. The remaining NAD in test [5] is 10 nM (inactive).

On to `CN1C2CCC1CC(OC(=O)c1c[nH]c3ccccc13)C2` (stereo unspecified), for which, in test [6], the period change was 0.005 h (inactive). In addition, in test [7], the inhibition is 0% (inactive). The fluorescence ratio (interference) in test [8] is 1 (inactive). Besides, in test [2], the red/green cell ratio (normalised) was 1.09 (inactive). The normalised cell number in test [2] (setting [12]) was found to be 0.93; in [2] (setting [13]), 1.02. Moreover, the fold change is 0.997 (inactive) and 0.976 (inactive) and 0.922 (inactive) in test [3] (setting [14]); 1.28 and 0.664 and 2.09 in [3] (setting [15]). Further, the cell count in test [3] (setting [16]) is 10100 and 8850 and 6980; in [3] (setting [17]), 10100 and 9070 and 7570. In addition, the call in [9] was inactive. For the same compound, the z-score in test [10] was -0.34 (inactive) and 0.77 (inactive).

`Cc1cc(-n2c(=O)[nH]c(=O)n(C)c2=O)ccc1Oc1ccc(SC(F)(F)F)cc1`: the parasite load remaining in test [1] was 24.3% (inactive). This compound showed a viability in [1] of 72%. Further, in [2], the red/green cell ratio (normalised) is 0.98 (inactive). In addition, the normalised cell number in test [2] (setting [12]) was 1.07; in test [2] (setting [13]), 1.05. The fold change was 0.875 (inactive) and 0.912 (inactive) in [3] (setting [14]); 1.01 and 1.07 in [3] (setting [15]). Also, the cell count in test [3] (setting [16]) is 7860 and 10300; in test [3] (setting [17]) it was 8980 and 11300. The z-score in test [4] (setting [18]) was -0.0992 (inactive) and -0.247 (inactive) and 0.135 (inactive); in test [4] (setting [19]) it was -0.203 and -0.144 and -0.234; in test [10], 0.65 (inactive). For the same compound, the remaining NAD in [5] is 10 nM (inactive). The luciferase signal in test [11] is 136 AU (inactive).

As for `O=[N+]([O-])O[C@@H]1CO[C@H]2[C@@H]1OC[C@@H]2O`, the parasite load remaining in [1] is 73.3% (inactive). The compound further returned a viability in test [1] of 93.9%. In addition, in test [2], the red/green cell ratio (normalised) is 1.19 (inactive). Besides, the normalised cell number in [2] (setting [12]) was 1.15; in test [2] (setting [13]), 1.37. Further, the fold change in [3] (setting [14]) is 0.933 (inactive); in test [3] (setting [15]), 3.92. In addition, the results for the cell count in [3] (setting [16]) and in [3] (setting [17]) were 12300 and 13200, respectively. Moreover, the z-score in [4] (setting [18]) was -0.228 (inactive); in test [4] (setting [19]), 0.0347. For the same compound, the remaining NAD in test [5] is 12 nM (inactive). Also, the luciferase signal in test [11] was 52 AU (inactive).

On to `O=C(O)c1ccccc1`, for which, in [1], the parasite load remaining is 29.9% (inactive). In test [1], this compound came in with a viability of 83.9%. The red/green cell ratio (normalised) in [2] is 1.1 (inactive). Moreover, the normalised cell number came to 1.23 in test [2] (setting [12]) and 1.35 in test [2] (setting [13]). The fold change in test [3] (setting [14]) was 0.957 (inactive) and 0.932 (inactive); in [3] (setting [15]), 0.544 and 1.69. Also, the cell count in test [3] (setting [16]) was 8250 and 11300; in test [3] (setting [17]) it was 8620 and 12100. Further, the z-score in test [4] (setting [18]) was -0.248 (inactive); in test [4] (setting [19]), -0.209. Moreover, the remaining NAD in test [5] was 10 nM (inactive). In test [11], the luciferase signal was 36 AU (inactive).

Consider `CC1CC(OC(=O)C(O)c2ccccc2)CC(C)(C)C1` (stereo unspecified), for which the red/green cell ratio (normalised) in [2] is 1 (inactive). Besides, the normalised cell number in test [2] (setting [12]) and in test [2] (setting [13]) was 1.03 in each case. Also, the fold change is 0.925 (inactive) and 0.927 (inactive) in test [3] (setting [14]); 0.697 and 0.603 in test [3] (setting [15]). Also, the cell count in [3] (setting [16]) was 7310 and 7360; in test [3] (setting [17]) it was 7900 and 7940. In addition, the values for the z-score in test [4] (setting [18]) and in test [4] (setting [19]) were -0.227 (inactive) and -0.184, respectively. Moreover, the remaining NAD in test [5] is 10 nM (inactive).

The viability is a read-out of living cells in per cent, often relative to untreated cells. By inhibition is commonly meant the drop in the measured response relative to a control, in per cent.
